Data from PubChem BioAssay AID1159580 (chemical genetic matrix, 2015).
The whole screen tested about 5,500 compounds, of which about 2,000 (36%) were called active. Roughly 18% stayed inconclusive and do not appear here. Rule as the data show it: active = normalized growth mostly below about 0.91 (no sharp cut-off); inconclusive = no clear call, values can overlap the other calls; inactive = mostly above about 0.92. This is one part of the list.

Assay: chemical genetic growth profiling, strain panel (AID 1159580);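 also: tested at 20 µM; growth read once vehicle control cultures reached saturation at 30 °C; 1 = growth at the plate median or of vehicle wells; lower values mean less growth of the strain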
Settings: growth OD

Measured: normalized growth

CC(=O)OCC(=O)[C@@]1(O)[C@H](OC(C)=O)CC2C3CCC4=CC(=O)C=C[C@]4(C)[C@@]3(F)[C@@H](O)C[C@@]21C (some centres not stated)
inactive: S. cerevisiae deletion strains, locus YJR066W, strain TOR1, hits give low values 0.935 | S. cerevisiae deletion strains, locus YKL009W, strain mrt4, hits give low values 0.993 | S. cerevisiae deletion strains, locus YKL068W, hits give low values 0.994 | S. cerevisiae deletion strains, locus YKL085W, strain MDH1 (second series), hits give low values 1 | S. cerevisiae deletion strains, locus YKL085W, strain MDH1, hits give low values 1 | S. cerevisiae deletion strains, locus YKL160W, strain elf1, hits give low values 1.02 | S. cerevisiae deletion strains, locus YKL190W, strain CNB1, hits give low values 0.996 | S. cerevisiae deletion strains, locus YKR001C, strain vps1, hits give low values 0.999 | S. cerevisiae deletion strains, locus YKR026C, strain gcn3, hits give low values 0.993 | S. cerevisiae deletion strains, locus YKR091W, strain srl3, hits give low values 0.986 | S. cerevisiae deletion strains, locus YLL001W, strain dnm1, hits give low values 1.03 | S. cerevisiae deletion strains, locus YLL026W, hits give low values 1 | S. cerevisiae deletion strains, locus YLL041C, strain sdh2, hits give low values 0.985 | S. cerevisiae deletion strains, locus YLR027C, strain aat2, hits give low values 1.01 | S. cerevisiae deletion strains, locus YLR039C, strain RIC1, hits give low values 0.995 | S. cerevisiae deletion strains, locus YLR058C, strain SHM2, hits give low values 0.98 | S. cerevisiae deletion strains, locus YLR102C, strain apc9, hits give low values 0.999 | S. cerevisiae deletion strains, locus YLR113W, strain HOG1, hits give low values 0.98 | S. cerevisiae deletion strains, locus YLR221C, strain rsa3, hits give low values 0.956 | S. cerevisiae deletion strains, locus YLR258W, strain gsy2, hits give low values 0.982 | S. cerevisiae deletion strains, locus YLR262C, strain YPT6 (second series), hits give low values 1.01 | S. cerevisiae deletion strains, locus YLR262C, strain YPT6, hits give low values 0.974 | S. cerevisiae deletion strains, locus YLR268W, strain sec22, hits give low values 1.06 | S. cerevisiae deletion strains, locus YLR320W, strain mms22, hits give low values 0.97 | S. cerevisiae deletion strains, locus YLR330W, strain CHS5, hits give low values 0.993 | S. cerevisiae deletion strains, locus YLR342W, strain FKS1 (second series), hits give low values 1.01 | S. cerevisiae deletion strains, locus YLR342W, strain FKS1, hits give low values 1.02 | S. cerevisiae deletion strains, locus YLR357W, strain rsc2, hits give low values 0.974 | S. cerevisiae deletion strains, locus YLR370C, strain arc18, hits give low values 0.99 | S. cerevisiae deletion strains, locus YLR371W, strain rom2, hits give low values 0.983 | S. cerevisiae deletion strains, locus YLR384C, strain iki3, hits give low values 0.996 | S. cerevisiae deletion strains, locus YLR418C, strain cdc73, hits give low values 1 | S. cerevisiae deletion strains, locus YML016C, strain PPZ1, hits give low values 0.996 | S. cerevisiae deletion strains, locus YML032C, strain rad52, hits give low values 1.01 | S. cerevisiae deletion strains, locus YML120C, strain ndi1, hits give low values 1 | S. cerevisiae deletion strains, locus YML124C, strain tub3, hits give low values 0.991 | S. cerevisiae deletion strains, locus YMR058W, strain fet3, hits give low values 0.991 | S. cerevisiae deletion strains, locus YMR078C, strain ctf18, hits give low values 0.987 | S. cerevisiae deletion strains, locus YMR125W, strain sto1, hits give low values 0.983 | S. cerevisiae deletion strains, locus YMR129W, hits give low values 0.967 | S. cerevisiae deletion strains, locus YMR205C, strain PFK2, hits give low values 1.02 | S. cerevisiae deletion strains, locus YMR223W, strain ubp8, hits give low values 0.98 | S. cerevisiae deletion strains, locus YMR231W, strain pep5, hits give low values 1 | S. cerevisiae deletion strains, locus YMR263W, strain SAP30, hits give low values 0.991 | S. cerevisiae deletion strains, locus YMR307W, strain GAS1, hits give low values 1 | S. cerevisiae deletion strains, locus YNL067W, strain RPL9B, hits give low values 0.998 | S. cerevisiae deletion strains, locus YNL071W, strain lat1, hits give low values 0.974 | S. cerevisiae deletion strains, locus YNL183C, strain NPR1, hits give low values 0.949 | S. cerevisiae deletion strains, locus YNL209W, strain ssb2, hits give low values 0.986 | S. cerevisiae deletion strains, locus YNL233W, strain BNI4, hits give low values 0.986 | S. cerevisiae deletion strains, locus YNL248C, strain rpa49, hits give low values 0.937 | S. cerevisiae deletion strains, locus YNL250W, strain rad50, hits give low values 0.985 | S. cerevisiae deletion strains, locus YNL271C, strain bni1, hits give low values 0.997 | S. cerevisiae deletion strains, locus YNL298W, strain CLA4, hits give low values 1 | S. cerevisiae deletion strains, locus YNL307C, strain MCK1, hits give low values 0.998 | S. cerevisiae deletion strains, locus YNL322C, strain KRE1 (second series), hits give low values 0.998 | S. cerevisiae deletion strains, locus YNR049C, strain mso1, hits give low values 0.979 | S. cerevisiae deletion strains, locus YNR052C, strain pop2, hits give low values 1 | S. cerevisiae deletion strains, locus YOL006C, strain TOP1, hits give low values 0.959 | S. cerevisiae deletion strains, locus YOL012C, strain htz1 1.14 | S. cerevisiae deletion strains, locus YOL147C, strain pex11, hits give low values 0.994 | S. cerevisiae deletion strains, locus YOR001W, strain rrp6, hits give low values 1 | S. cerevisiae deletion strains, locus YOR061W, strain CKA2, hits give low values 0.963 | S. cerevisiae deletion strains, locus YOR069W, strain VPS5, hits give low values 0.993 | S. cerevisiae deletion strains, locus YOR070C, strain gyp1, hits give low values 0.989 | S. cerevisiae deletion strains, locus YOR080W, strain dia2, hits give low values 0.997 | S. cerevisiae deletion strains, locus YOR083W, strain WHI5, hits give low values 1.01 | S. cerevisiae deletion strains, locus YOR106W, strain vam3, hits give low values 1.02 | S. cerevisiae deletion strains, locus YOR136W, strain idh2, hits give low values 0.981 | S. cerevisiae deletion strains, locus YOR144C, strain elg1, hits give low values 0.998 | S. cerevisiae deletion strains, locus YOR184W, strain ser1, hits give low values 0.986 | S. cerevisiae deletion strains, locus YOR231W, strain MKK1, hits give low values 0.982 | S. cerevisiae deletion strains, locus YOR265W, strain rbl2, hits give low values 0.982 | S. cerevisiae deletion strains, locus YOR270C, strain vph1, hits give low values 0.973 | S. cerevisiae deletion strains, locus YOR290C, strain snf2, hits give low values 0.952 | S. cerevisiae deletion strains, locus YOR316C, strain cot1, hits give low values 0.993 | S. cerevisiae deletion strains, locus YPL051W, strain arl3, hits give low values 1.01 | S. cerevisiae deletion strains, locus YPL078C, strain atp4, hits give low values 1.02 | S. cerevisiae deletion strains, locus YPL106C, strain sse1, hits give low values 0.982 | S. cerevisiae deletion strains, locus YPL240C, strain hsp82, hits give low values 1 | S. cerevisiae deletion strains, locus YPL256C, strain CLN2, hits give low values 0.969 | S. cerevisiae deletion strains, locus YPR119W, strain clb2, hits give low values 0.998 | S. cerevisiae deletion strains, locus YPR141C, strain kar3, hits give low values 0.982 | S. cerevisiae deletion strains, locus YPR163C, strain tif3, hits give low values 0.985 | S. cerevisiae deletion strains, locus YPR167C, strain met16, hits give low values 0.992 | S. cerevisiae deletion strains, strain wtn01, hits give low values 1 | S. cerevisiae strains, strain wild type, hits give low values 0.983
